The record followed here is the supplement of paper PMC6555819.

Holding throughout (experiment): PBM binding z-score (relative to random genomic background probes); higher = stronger binding; sequences stand for … in GC…GCGATTGACAGCGTAGAATGAAGG
In assay [1] the test system is FXR:RXRa (NR concentration 270 nM, RXRa partner concentration 90 nM). The gist of the method: (§1)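 For binding z-scores, the reference was random background probes on custom Agilent 4×180K protein-binding microarrays. These arrays were incubated 1 h with ligand-free nuclear receptor dimers in PBS pH 7.4, 2% milk, 0.02% Triton X-100, 1 mM DTT, 0.2 mg/mL BSA and 0.4 mg/ml salmon testes DNA. Fluorescence was scanned after antibody detection of each partner (one per run) and regression-normalized.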

Assay [2] has as its system LXRa:RXRa (NR concentration 270 nM, RXRa partner concentration 90 nM). The gist of the method: as §1
Assay [3] relates to LXRa homodimer (NR concentration 270 nM). The gist of the method:
as §1

Assay [4] relates to LXRb:RXRa (NR concentration 270 nM, RXRa partner concentration 90 nM). The gist of the method:
as §1

Assay [5] deals with LXRb homodimer (NR concentration 270 nM). The gist of the method: as §1
The subject of assay [6] is PPARa:RXRa (NR concentration 270 nM, RXRa partner concentration 90 nM). The gist of the method:
as §1

The test system of assay [7] is PPARg:RXRa (NR concentration 180 nM, RXRa partner concentration 90 nM). The gist of the method: as §1
For assay [8], the system named is PPARg:RXRa 270nM:90nM, anti-RXR (NR concentration 270 nM, RXRa partner concentration 90 nM). The gist of the method: as §1
For assay [9], the system named is PPARg:RXRa 30nM:10nM, anti-RXR (NR concentration 30 nM, RXRa partner concentration 10 nM). The gist of the method: as §1
In assay [10] the test system is PPARg:RXRa 90nM:30nM, anti-RXR (NR concentration 90 nM, RXRa partner concentration 30 nM). The method, boiled down:
as §1

The test system of assay [11] is PPARg:RXRa DBDmut IVT, anti-RXR (DBD mutation: RXRa K156A/R161A, NR concentration 270 nM, RXRa partner concentration 90 nM). The method, boiled down:
as §1

The test system of assay [12] is PPARg:RXRa IVT, anti-PPARg (NR concentration 270 nM, RXRa partner concentration 90 nM). The gist of the method:
as §1

The subject of assay [13] is PPARg DBDmut:RXRa IVT, anti-PPARg (DBD mutation: PPARg1 K132A/R137A, NR concentration 270 nM, RXRa partner concentration 90 nM). The method, boiled down: as §1
Assay [14] concerns PPARg DBDmut IVT, anti-PPARg (DBD mutation: PPARg1 K132A/R137A, NR concentration 270 nM). The method, boiled down:
as §1

The test system of assay [15] is PPARg homodimer (NR concentration 180 nM). The method, boiled down: as §1
In assay [16] the test system is PXR:RXRa (NR concentration 270 nM, RXRa partner concentration 90 nM). The method, boiled down:
as §1

Assay [17] has as its system PXR homodimer (NR concentration 270 nM). The gist of the method: as §1
In assay [18] the test system is RARa:RXR (NR concentration 270 nM, RXRa partner concentration 90 nM). The method, boiled down: as §1
Assay [19] deals with RARa homodimer (NR concentration 270 nM). The method, boiled down:
as §1

In assay [20] the test system is RARb:RXRa (NR concentration 270 nM, RXRa partner concentration 90 nM). The gist of the method: as §1

In the case of ATCTCTATGTAACAAGTTCAGTGAAAGAGAGGAC, the PBM binding z-score in [1] was -0.00461; in assay [2] it was 0.0801; in assay [3], 0.289; in [4], 0.189; in assay [5], 0.769; in assay [6], 0.267. For the same sequence, the PBM binding z-score in assay [7] is 0.597; in assay [8], 0.532; in assay [9], 0.31; in assay [10] it was 0.575; in assay [11], -0.367; in [12], 0.29. The PBM binding z-score in assay [13] was 1.13; in [14] it was 0.92; in assay [15] it was 0.596; in assay [16], 1.35; in [17] it was 1.37; in assay [18], 0.511. Moreover, the PBM binding z-score in assay [19] stood at 0.404; in assay [20] it was 1.08.

Turning to ATATGTAGGTTACATCCGGGTCATTCGGGCTATG, the PBM binding z-score was found to be 2.27 in assay [1]; 4.61 in assay [2]; 1.71 in [3]; 2.96 in [4]; 1.11 in assay [5]; 4.42 in assay [6]. Further, the PBM binding z-score in assay [7] was found to be 5.83; in assay [8], 5.08; in [9] it was 2.18; in assay [10], 4.17; in [11] it was 7.29; in [12], 7.46. Also, the PBM binding z-score in assay [13] came out at 3.23; in [14] it was 1.74; in assay [15] it was 1.58; in assay [16], 3.48; in [17] it was 1.47; in assay [18] it was 3.61. For the same sequence, the values for the PBM binding z-score in assay [19] and in assay [20] were 0.896 and 2.27, respectively.

On to ACAGACAGGTTATGAAGGTAACTCAGGCTATCAT, for which the PBM binding z-score came to 0.409 in [1]; 0.85 in assay [2]; 0.14 in assay [3]; 0.672 in [4]; 0.2 in assay [5]; 1.21 in [6]. The PBM binding z-score in assay [7] is 0.876; in assay [8], 0.402; in assay [9], -0.0537; in assay [10], 0.403; in [11], 0.3; in assay [12], 0.659. Moreover, the PBM binding z-score turned out to be 0.714 in assay [13]; 0.581 in assay [14]; 0.432 in assay [15]; 0.377 in [16]; 0.271 in assay [17]; 0.863 in assay [18]. Moreover, the results for the PBM binding z-score in assay [19] and in [20] were 0.217 and 0.899, respectively.

Regarding CCTCGGAGGACGACAGGAGGTCAGAGCTGCCAGA, the PBM binding z-score was 0.759 in assay [1]; 1.38 in assay [2]; 0.305 in assay [3]; 1.13 in [4]; -0.711 in assay [5]; 1.8 in [6]. The PBM binding z-score in [7] was 0.288; in [8], 0.213; in assay [9] it was -0.596; in assay [10] it was -0.215; in assay [11] it was -0.728; in assay [12], -0.00812. The PBM binding z-score is -0.427 in [13]; -1.79 in assay [14]; 1.19 in assay [15]; 1.89 in [16]; -0.155 in [17]; 2.06 in [18]. Further, the values for the PBM binding z-score in assay [19] and in [20] were 0.247 and 2.18, respectively.

Take AGAATGAGGTTACAAAAGATCAGGGAAACGCTTG: the PBM binding z-score in [1] was 1.59; in assay [2], 6.22; in [3], -0.11; in [4], 3.07; in assay [5], 0.0675; in [6], 3.05. For the same sequence, the PBM binding z-score in [7] was found to be 2.31; in assay [8], 2.26; in assay [9] it was 0.772; in [10], 1.54; in assay [11] it was 3.87; in assay [12], 3.13. The PBM binding z-score in assay [13] came to 1.47; in assay [14], 0.745; in assay [15], 0.909; in assay [16], 1.23; in [17] it was 0.246; in assay [18], 1.88. The results for the PBM binding z-score in [19] and in [20] were -0.148 and 1.81, respectively.

On to CCTTACGGGTCACTGACAGGTTATGGCATTTGGA, for which the PBM binding z-score in assay [1] was 5.56; in [2] it was 4.1; in assay [3], 0.253; in [4] it was 3.08; in assay [5], -0.323; in assay [6] it was 5.03. Also, the PBM binding z-score in assay [7] was found to be 4.2; in assay [8] it was 4.62; in assay [9] it was 1.67; in assay [10], 3.02; in assay [11], 3.42; in [12], 3.8. The PBM binding z-score in assay [13] is 0.363; in [14] it was -0.311; in assay [15] it was 3.61; in assay [16] it was 3.77; in [17] it was -0.0581; in assay [18] it was 4.95. Also, the PBM binding z-score in [19] is 1.29; in assay [20] it was 4.04.

On to CGTCCAACGTCAGAGAGGTCAGTGAATGCCGAGT, for which the PBM binding z-score was 1.61 in assay [1]; 1.76 in [2]; 0.849 in assay [3]; 1.75 in assay [4]; -0.287 in assay [5]; 2.31 in assay [6]. The PBM binding z-score in assay [7] was 0.391; in [8] it was 0.537; in assay [9] it was -0.521; in [10], -0.194; in assay [11] it was 0.129; in [12], 0.706. The PBM binding z-score was -0.788 in assay [13]; -0.969 in assay [14]; 1.24 in assay [15]; 2.74 in [16]; 0.717 in assay [17]; 2.53 in assay [18]. Further, the PBM binding z-score in assay [19] was found to be 0.224; in assay [20] it was 2.92.
